Sampled rows, rich in hits. Any-hit rate of the full collection: about 0.93%.
RPL19A-GFP yeast: yeast TOR pathway RPL19A-GFP modulation. AID 2025. S. cerevisiae RPL19A-GFP strain, flow cytometry, 3 h; stronger effect = lower value. 0.3% of 330,000 active. percent response vs DMSO, % at 10 µM;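 active = percent response vs DMSO below 50%; inconclusive = fewer than 70 events counted for the yeast strain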;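 note: median channel GFP fluorescence of the barcoded RPL19A-GFP strain; ratio of sample median GFP to plate DMSO average so 100% = DMSO; lower means less RPL19A-GFP as with rapamycin TOR inhibition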
CIT2 TOR yeast: modulators of TOR pathway CIT2-GFP in S. cerevisiae. S. cerevisiae CIT2-GFP strain, flow cytometry, 3 h; 100 means same as DMSO wells. 0.065% of 320,000 active. AID 2029. GFP response vs DMSO, % at 10 µM;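 active = GFP response relative to DMSO above a set limit, near the screen mean plus 3 SD, cut at about 150% in these data; inconclusive = Fewer than 70 cells measured for a yeast strain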;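 note: ratio of well median GFP fluorescence to mean of DMSO wells on the plate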
MEP2 TOR yeast: yeast TOR pathway MEP2-GFP modulation; S. cerevisiae MEP2-GFP strain, flow cytometry GFP, 3 h; 100% = DMSO control level; GFP response vs DMSO, % at 10 µM; 0.51% of 330,000 active; AID 2016;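 active = GFP response versus DMSO above a set limit, roughly screen mean plus 3 SD, cut at about 180% in these data; inconclusive = fewer than 70 cells counted for a yeast strain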;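 note: median GFP fluorescence of the barcode-gated MEP2-GFP cells per well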
AGP1-GFP MLPCN: yeast TOR pathway AGP1-GFP modulation. S. cerevisiae AGP1-GFP multiplex flow cytometry, 3 h; GFP as percent of DMSO wells. AID 2066. 0.02% of 320,000 active. GFP response vs DMSO, % at 10 µM;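 active = GFP response relative to DMSO above a set limit, near screen average plus 3 SD, cut at about 150% in these data; inconclusive = fewer than 70 cells counted for the yeast strain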;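 note: median GFP channel fluorescence of the gated AGP1 strain per well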
LAP4-GFP MLPCN: alters LAP4-GFP fluorescence in TOR pathway yeast screen; S. cerevisiae LAP4-GFP multiplex, flow cytometry GFP, 3 h; median GFP as percent of DMSO wells; GFP response vs DMSO, % at 10 µM; 0.34% of 320,000 active;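 active = GFP response vs DMSO above a set limit, about the screen mean plus 3 SD, cut at about 150% in these data; inconclusive = under 70 cell events counted for the yeast strain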
LAP4 cherry2: yeast LAP4-GFP modulation, second cherry pick; 20% of 590 active; AID 2621; shares compounds with LAP4-GFP MLPCN; S. cerevisiae LAP4-GFP strain, flow cytometry GFP, 3 h; GFP response vs DMSO, % at 10 µM;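 active = GFP signal as percent of the solvent control above about 150%, meaning raised reporter expression, limit read from the data; inconclusive = fewer than 70 cells counted in the well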;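 note: ratio of well median GFP fluorescence to plate DMSO mean so 100% = DMSO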
MEP2-GFP pick2: yeast MEP2-GFP modulation, second cherry pick | S. cerevisiae MEP2-GFP strain, flow cytometry GFP, 3 h | GFP response vs DMSO, % at 10 µM | AID 2622 | shares compounds with LAP4-GFP MLPCN | 10% of 590 active;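 active = GFP signal above 150% of the solvent control wells, that is a rise of more than half; inconclusive = fewer than 70 yeast cells counted in the well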;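 note: median channel GFP fluorescence of all gated yeast cells per well; ratio of median GFP to plate DMSO average so 100% = DMSO level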
RPL19A-GFP pick2: second confirmation of modulators of TOR reporter RPL19A-GFP in yeast. shares compounds with LAP4-GFP MLPCN. S. cerevisiae RPL19A-GFP strain, flow cytometry GFP, 3 h; stronger effect = lower value; 100% means same as DMSO wells. GFP response vs DMSO, % at 10 µM. 3% of 590 active. AID 2623;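 active = under 65% GFP response relative to DMSO; inconclusive = yeast strain with under 70 measured events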;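 note: median GFP channel fluorescence per well over the all cells gate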
CIT2-GFP pick2: reconfirmed modulator of CIT2-GFP TOR reporter in yeast | shares compounds with LAP4-GFP MLPCN | S. cerevisiae CIT2-GFP strain, flow cytometry GFP, 3 h; DMSO control wells read 100% | GFP response vs DMSO, % at 10 µM | 8% of 590 active | AID 2624;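 active = GFP response vs DMSO above about 150%, limit read from the data; inconclusive = fewer than 70 events counted for a yeast strain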;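 note: median green fluorescence per well over all gated yeast cells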
AGP1 GFP CP2: second confirmation of modulators of TOR reporter AGP1-GFP in yeast; shares compounds with LAP4-GFP MLPCN; S. cerevisiae AGP1-GFP strain, flow cytometry GFP, 3 h; percent response vs DMSO, % at 10 µM; 590 tested, under 10 active; AID 2643;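 active = over 150 percent of DMSO response; inconclusive = yeast strain measured with under 70 events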;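 note: median GFP channel fluorescence over all cells without mother daughter split; sample median GFP divided by mean DMSO control so 100% equals DMSO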
s288c autofluor: counter-screen for compound autofluorescence in yeast s288c cells. shares compounds with LAP4-GFP MLPCN. S. cerevisiae s288c, 520 nm autofluorescence, flow cytometry, 3 h; stronger effect = higher value; zero means same as solvent-only cells. fluorescence change (kMESF span) at 33 µM. 610 tested, under 10 active;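 active = fluorescence span over the dose series, or activity score, above about 33, limit read from the data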
* marks the source's active call; other numbers are inactive results; u = inconclusive; x = not tested or not shown; [ ] = another dose, or the depositor's remark.

SMILES	RPL19A-GFP yeast	CIT2 TOR yeast	MEP2 TOR yeast	AGP1-GFP MLPCN	LAP4-GFP MLPCN	LAP4 cherry2	MEP2-GFP pick2	RPL19A-GFP pick2	CIT2-GFP pick2	AGP1 GFP CP2	s288c autofluor
COc1ccccc1N(CC(=O)N/N=C(\C)c1ccc(F)cc1)S(=O)(=O)c1ccccc1	96	84	100	96	96	x	x	x	x	x	x
CSc1ccccc1C(=O)OCC(=O)N1CCCC1=O	99	96	107	105	104	x	x	x	x	x	x
CC1=NOC(=O)/C1=C\c1ccc(-c2cc(Cl)ccc2Cl)o1	89	111	94	55	167*	x	x	x	x	x	1.5
CCN(c1ccccc1)S(=O)(=O)c1ccc(OC)c(NC(=O)c2cc(F)c(F)c(F)c2F)c1	95	93	114	117	177*	100	100	101	98	97	x
COc1cc(/C=C/C(O)=C/C(=O)/C=C/c2ccc(O)cc2)ccc1O	101	93	106	85	149	x	x	x	x	x	x
CCN1C(=O)/C(=C\C(=O)c2cccs2)c2cc(Br)ccc21	100	78	98	91	196*	x	x	x	x	x	1.6
O=C(NC(=S)NNC(=O)[C@H]1C[C@@H]1c1ccccc1)c1cccc(F)c1	89	96	101	102	153*	x	x	x	x	x	1.3
COc1ccc(NC(=O)COC(=O)C2CC2)cc1S(=O)(=O)N1CCCCC1	106	96	100	109	105	x	x	x	x	x	x
CCSC1=NSC2=NC(=O)/C(=C\c3coc4ccccc4c3=O)C(=N)N12	85	74	268*	40	130	309*	169*	169	161*	114	x
O=C(CCCCCNC(=S)Nc1ccc(Cl)cc1)C[N+](=O)[O-]	99	95	107	103	106	x	x	x	x	x	x
Oc1ccc(-c2c(-c3ccsc3)sc3ccccc23)cc1	91	84	88	80	153*	114	105	89	97	89	x
CC(=O)NCC1CCCN(Cc2cn(-c3ccccc3)nc2-c2ccc3c(c2)OCO3)C1 (stereo not given)	81	91	112	117	192*	96	96	100	111	99	x
CCC(=O)OC1(C)C(=O)C2=COC(c3ccc(OC)cc3)=CC2=C(Br)C1=O (stereo not given)	84	57	89	45	137	x	x	x	x	x	x
COc1cccc(S(=O)(=O)NCc2ccc(C(=O)NCC3CCCO3)cc2)c1 (stereo not given)	65	u	190*[may fluoresce violet]	24	97	x	x	x	x	x	x
CC(C)(C)NC(=S)NCC1CC1	98	92	96	100	111	x	x	x	x	x	x
Nc1nc(SCC(=O)N2N=C(c3ccc(Cl)cc3)CC2c2ccco2)n[nH]1 (stereo not given)	98	92	100	104	104	x	x	x	x	x	x
O=C(Nc1ccc(NC(=O)c2cc3ccccc3o2)cc1)c1ccc2c(c1)OCCO2	101	106	99	104	99	x	x	x	x	x	0.1
O=C(NCCN1CCOCC1)c1c(O)nc2ccccn2c1=O	100	96	96	94	93	x	x	x	x	x	x
CN(C)/C=C/C(=O)c1cnc(-c2ccc(Cl)cc2)s1	94	92	102	32	105	x	x	x	x	x	x
COc1cc(NC(=O)c2ccc(Br)cc2)ccc1NC(=O)c1cc2ccccc2o1	103	86	110	79	88	x	x	x	x	x	x
CC(OC(=O)Cn1[nH]c(=O)c2ccccc2c1=O)C(=O)Nc1ccc(Cl)cn1 (stereo not given)	100	101	105	108	105	x	x	x	x	x	x
CC1(C)CC2(C)OC(=N)C1(C#N)C2(C#N)C#N (stereo not given)	99	97	107	103	107	x	x	x	x	x	x
COCCCN1C(=O)c2ccc(C(=O)N3CCN(c4ccccc4OC)CC3)cc2C1=O	97	110	103	93	94	x	x	x	x	x	x
CCOC(=O)C1(CC)NC(c2ccco2)C2C(=O)N(c3ccc(C)cc3)C(=O)C21 (stereo not given)	98	94	97	99	92	x	x	x	x	x	x
Cc1cc(-c2csc(NC(=O)c3ccc(=O)[nH]c3)n2)c(C)n1Cc1ccco1	91	90	87	106	152*	99	110	101	96	103	x
SMILES	RPL19A-GFP yeast	CIT2 TOR yeast	MEP2 TOR yeast	AGP1-GFP MLPCN	LAP4-GFP MLPCN	LAP4 cherry2	MEP2-GFP pick2	RPL19A-GFP pick2	CIT2-GFP pick2	AGP1 GFP CP2	s288c autofluor
CCOc1ccc(-c2nnc(-c3ccc(OC)cc3)o2)cc1	102	78	92	88	95	x	x	x	x	x	x
Cc1cc(C)cc(NC(=O)CN2CCc3cc4c(cc3C2C)OCCCO4)c1 (stereo not given)	100	99	193*	88	124	102	98	101	107	97	x
COc1ccc(/C=N/Nc2nc(-c3ccc(Cl)cc3)cc(C(F)(F)F)n2)c(OC)c1	104	97	106	103	104	x	x	x	x	x	x
Cc1ccc(SCC(=O)NNC(=O)CCS(=O)(=O)c2ccc(C)cc2)cc1	76	87	109	115	219*	105	101	99	103	99	x
[O-][n+]1cccc2c(Br)cc(Br)c(O)c21	101	118	100	108	163*	x	x	x	x	x	1.1
Cc1cc(O)c(C(=O)/C=C/c2ccc(Cl)cc2)c(=O)o1	93	95	93	77	161*	x	x	x	x	x	0.61
Cc1ccc(S(=O)(=O)CC(=O)Nc2ccc3nc(C)sc3c2)cc1	97	101	97	106	107	x	x	x	x	x	x
C/C(=N/NC(=O)c1ccc(C(C)(C)C)cc1)c1ccccn1	99	95	104	96	194*	x	x	x	x	x	0.82
O=C(O)CCC(NC(=O)OCc1ccccc1)C(=O)O (stereo not given)	98	98	104	99	107	x	x	x	x	x	x
CC1(C)Cc2c(sc(NC(=O)c3ccc4c(c3)OCCO4)c2C(N)=O)C(C)(C)N1	96	153*	117	107	95	97	101	99	108	99	x
N/C(=N\OC(=O)c1cc(Br)ccc1Cl)c1ccccn1	89	117	104	90	208*	x	x	x	x	x	1.2
